# Test results taken from the supplement of paper PMC12282887.
# ± gives the standard deviation of the averaged measurements.
# Columns and labels:
# Assay in all cases: promoter activity interaction Z-score (Lux/OD deviation from empty-vector control); higher = stronger promoter induction by the compound
# [1] = tested on: E. coli BW25113 acrABp lux reporter
# Outline: (§1)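 E. coli BW25113, as wild type or one of three single-gene deletion strains, carried low-copy luxCDABE promoter reporters and grew in 40 µl LB Lennox in 384-well plates at 37°C, with OD600 and luminescence read every 30 min for 12 h. Each compound was run at four 1:2 dilutions in biological duplicates, integration spanned 0–8 h for wild type and 1–9 h for deletion strains, and wells under 10% of the median growth value were dropped. The score is the Z-transformed residual of growth-normalised luminescence fitted against a control.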
# [2] = tested on: E. coli BW25113 micFp lux reporter
# Outline: as §1
# [3] = tested on: E. coli BW25113 ompFp lux reporter
# Outline: as §1
# [4] = tested on: E. coli BW25113 robp lux reporter
# Outline: as §1
# [5] = tested on: E. coli BW25113 soxSp lux reporter
# Outline: as §1
# [6] = tested on: E. coli BW25113 tolCp lux reporter
# Outline: as §1
# [7] = 18.3 µg/ml, genetic background: wild type
# [8] = 18.3 µg/ml, genetic background: ΔmarA
# [9] = 18.3 µg/ml, genetic background: Δrob
# [10] = 18.3 µg/ml, genetic background: ΔsoxS
# [11] = 36.5 µg/ml, genetic background: wild type
# [12] = 36.5 µg/ml, genetic background: ΔmarA
# [13] = 36.5 µg/ml, genetic background: Δrob
# [14] = 36.5 µg/ml, genetic background: ΔsoxS
# [15] = 73.1 µg/ml, genetic background: wild type
# [16] = 73.1 µg/ml, genetic background: ΔmarA
# [17] = 73.1 µg/ml, genetic background: Δrob
# [18] = 73.1 µg/ml, genetic background: ΔsoxS
# [19] = 146.1 µg/ml, genetic background: wild type
# [20] = 146.1 µg/ml, genetic background: ΔmarA
# [21] = 146.1 µg/ml, genetic background: Δrob
compound,measurement,setting,value
O=C(O)CN(CCN(CC(=O)O)CC(=O)O)CC(=O)O,promoter activity interaction Z-score,[1]; [7],-0.0934 ± 0.22
same,promoter activity interaction Z-score,[1]; [8],-0.603 ± 0.65
same,promoter activity interaction Z-score,[1]; [9],-0.36 ± 0.3
same,promoter activity interaction Z-score,[1]; [10],-0.525 ± 0.13
same,promoter activity interaction Z-score,[1]; [11],-0.397 ± 0.38
same,promoter activity interaction Z-score,[1]; [12],-0.546 ± 0.64
same,promoter activity interaction Z-score,[1]; [13],-0.8 ± 0.08
same,promoter activity interaction Z-score,[1]; [14],-0.688 ± 0.13
same,promoter activity interaction Z-score,[1]; [15],-0.174 ± 0.17
same,promoter activity interaction Z-score,[1]; [16],-0.55 ± 0.59
same,promoter activity interaction Z-score,[1]; [17],-0.865 ± 0.14
same,promoter activity interaction Z-score,[1]; [18],-0.724 ± 0.18
same,promoter activity interaction Z-score,[1]; [19],-0.36 ± 0.21
same,promoter activity interaction Z-score,[1]; [20],-1.25 ± 0.29
same,promoter activity interaction Z-score,[1]; [21],0.682 ± 0.76
same,promoter activity interaction Z-score,[2]; [7],0.0311 ± 0.38
same,promoter activity interaction Z-score,[2]; [8],0.0253 ± 0.09
same,promoter activity interaction Z-score,[2]; [9],-0.0661 ± 0.029
same,promoter activity interaction Z-score,[2]; [10],0.33 ± 0.3
same,promoter activity interaction Z-score,[2]; [11],0.187 ± 0.43
same,promoter activity interaction Z-score,[2]; [12],0.106 ± 0.075
same,promoter activity interaction Z-score,[2]; [13],-0.0635 ± 0.073
same,promoter activity interaction Z-score,[2]; [14],0.413 ± 0.38
same,promoter activity interaction Z-score,[2]; [15],0.253 ± 0.014
same,promoter activity interaction Z-score,[2]; [16],0.129 ± 0.061
same,promoter activity interaction Z-score,[2]; [17],0.0924 ± 0.051
same,promoter activity interaction Z-score,[2]; [18],0.66 ± 0.28
same,promoter activity interaction Z-score,[2]; [19],1.76 ± 0.36
same,promoter activity interaction Z-score,[2]; [20],2.53 ± 1.4
same,promoter activity interaction Z-score,[2]; [21],2.95 ± 1.1
same,promoter activity interaction Z-score,[3]; [7],-0.399 ± 0.35
same,promoter activity interaction Z-score,[3]; [8],-0.581 ± 0.52
same,promoter activity interaction Z-score,[3]; [9],-0.522 ± 0.013
same,promoter activity interaction Z-score,[3]; [10],0.261 ± 0.35
same,promoter activity interaction Z-score,[3]; [11],-0.73 ± 0.2
same,promoter activity interaction Z-score,[3]; [12],-0.519 ± 0.045
same,promoter activity interaction Z-score,[3]; [13],-0.748 ± 0.082
same,promoter activity interaction Z-score,[3]; [14],0.0564 ± 0.85
same,promoter activity interaction Z-score,[3]; [15],-1.22 ± 0.24
same,promoter activity interaction Z-score,[3]; [16],-0.836 ± 0.33
same,promoter activity interaction Z-score,[3]; [17],-0.994 ± 0.2
same,promoter activity interaction Z-score,[3]; [18],0.0122 ± 0.85
same,promoter activity interaction Z-score,[3]; [19],-1.07 ± 0.81
same,promoter activity interaction Z-score,[3]; [20],-1.23 ± 0.21
same,promoter activity interaction Z-score,[3]; [21],-1.04 ± 0.81
same,promoter activity interaction Z-score,[4]; [7],-0.212 ± 0.066
same,promoter activity interaction Z-score,[4]; [8],-1.05 ± 0.051
same,promoter activity interaction Z-score,[4]; [9],0.174 ± 0.67
same,promoter activity interaction Z-score,[4]; [10],0.244 ± 0.58
same,promoter activity interaction Z-score,[4]; [11],-0.656 ± 0.16
same,promoter activity interaction Z-score,[4]; [12],-0.174 ± 0.088
same,promoter activity interaction Z-score,[4]; [13],-0.454 ± 0.91
same,promoter activity interaction Z-score,[4]; [14],0.113 ± 1.1
same,promoter activity interaction Z-score,[4]; [15],-0.785 ± 0.22
same,promoter activity interaction Z-score,[4]; [16],-0.143 ± 0.47
same,promoter activity interaction Z-score,[4]; [17],-0.796 ± 0.055
same,promoter activity interaction Z-score,[4]; [18],-0.553 ± 0.47
same,promoter activity interaction Z-score,[4]; [19],-1.32 ± 0.071
same,promoter activity interaction Z-score,[4]; [20],-1.53 ± 0.59
same,promoter activity interaction Z-score,[5]; [7],-0.509 ± 0.063
same,promoter activity interaction Z-score,[5]; [8],-0.316 ± 0.052
same,promoter activity interaction Z-score,[5]; [9],-0.315 ± 0.048
same,promoter activity interaction Z-score,[5]; [10],-0.181 ± 0.14
same,promoter activity interaction Z-score,[5]; [11],-0.478 ± 0.23
same,promoter activity interaction Z-score,[5]; [12],-0.479 ± 0.017
same,promoter activity interaction Z-score,[5]; [13],-0.494 ± 0.011
same,promoter activity interaction Z-score,[5]; [14],-0.421 ± 0.15
same,promoter activity interaction Z-score,[5]; [15],-0.487 ± 0.045
same,promoter activity interaction Z-score,[5]; [16],-0.43 ± 0.35
same,promoter activity interaction Z-score,[5]; [17],-0.698 ± 0.13
same,promoter activity interaction Z-score,[5]; [18],-0.236 ± 0.11
same,promoter activity interaction Z-score,[5]; [19],1.26 ± 0.066
same,promoter activity interaction Z-score,[5]; [20],1.71 ± 1.1
same,promoter activity interaction Z-score,[5]; [21],1.4 ± 0.082
same,promoter activity interaction Z-score,[6]; [7],0.221 ± 0.32
same,promoter activity interaction Z-score,[6]; [8],-0.411 ± 0.67
same,promoter activity interaction Z-score,[6]; [9],-0.43 ± 0.067
same,promoter activity interaction Z-score,[6]; [10],0.426 ± 0.54
same,promoter activity interaction Z-score,[6]; [11],0.548 ± 0.048
same,promoter activity interaction Z-score,[6]; [12],-0.02 ± 1
same,promoter activity interaction Z-score,[6]; [13],-0.146 ± 0.27
same,promoter activity interaction Z-score,[6]; [14],-0.2 ± 0.11
same,promoter activity interaction Z-score,[6]; [15],-0.165 ± 0.86
same,promoter activity interaction Z-score,[6]; [16],-0.102 ± 0.4
same,promoter activity interaction Z-score,[6]; [17],-0.0689 ± 0.14
same,promoter activity interaction Z-score,[6]; [18],0.835 ± 0.86
same,promoter activity interaction Z-score,[6]; [19],1.75 ± 0.63
same,promoter activity interaction Z-score,[6]; [20],1.55 ± 0.38
same,promoter activity interaction Z-score,[6]; [21],1.79 ± 0.72
